Results from PubChem BioAssay (NCI).
Several values for one entry are separate records, joined by “and”; a condition that tells them apart may be missing. Equal values may be shown once. About 83,000 compounds went through this panel and 20% of them were active in at least one assay; those are over-represented in the sample as a whole.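 Testing used 96-well plates and a 48-hour single-concentration exposure. Example: -40 means 40% of the starting cells died.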 Activity calls are given as the source filed them. Rule for the calls: active = growth percent below 10; inactive = the rest.

Tested on: MCF7 breast
Test: NCI-60 one-dose screen, 48 h (100 = growth as untreated, 0 = no growth, -100 = all killed)
Settings: 10 µM unless noted

SMILES | growth
C[N+](C)(CCNC(=O)c1cccc2cc3ccccc3nc12)Cc1ccc([N+](=O)[O-])s1 | 37.1% [25 µM] (inactive) and 55.9% [25 µM] (inactive)
CO/C(N)=C(\C#N)N=Cc1ccc2ccccc2c1 | 8.6% [100 µM] (active) and 1.15% [100 µM] (active)
N#CC1(C#N)C2CCCCC23OC(=N)C1(C#N)C(c1ccco1)O3 (configuration not stated) | -54% [100 µM] (active)
NC1N=C(c2ccc(Cl)cc2)C2=C(N1)c1ccccc1CC2 (configuration not stated) | 13.4% [100 µM] (inactive) and -96.2% [100 µM] (active)
COc1ccc(/C=c2\[nH]c3nc(=O)c(N4CCOCC4)c(N)n3c2=O)cc1 | 56.5% [100 µM] (inactive) and 43.7% [100 µM] (inactive)
COc1cc([C@H]2OC[C@H]3[C@@H]2CO[C@@H]3c2cc(OC)c3c(c2)OCO3)cc(OC)c1OC | 18.5% [100 µM] (inactive) and 2.61% [100 µM] (active)
C[C@@H]1C[C@@H]2OC(=O)[C@]3(C)[C@H]2[C@@H](OC3(C)O)[C@]2(C)C(=O)C=C[C@@H]12 (some centres not stated) | -67.1% [100 µM] (active) and -81.7% [100 µM] (active)
O=C1c2ccccc2-c2c1c1ccccc1c(=O)n2-c1cccnc1 | 21.1% [100 µM] (inactive) and 3.24% [100 µM] (active)
CC(=O)c1ccc(NC(=O)/C(CC(=O)/C=C/c2ccccc2)=N/NC(N)=S)cc1 | 52.9% [100 µM] (inactive) and 4.14% [100 µM] (active)
CCC(c1ccc(N(C)C)cc1)C1NC(=S)NC1=O (configuration not stated) | 37.9% [100 µM] (inactive) and 10.5% [100 µM] (inactive)
C/C(O)=C/c1nc2sc(C)c(C)c2c(=O)s1 | 10.6% [100 µM] (inactive) and 6.54% [100 µM] (active)
COC(=O)c1ccc(NC(=O)O/N=C(\Cl)C(C)C)cc1 | -87.1% [100 µM] (active) and -100% [100 µM] (active)
CCCCCCCCOC(=O)C12Oc3ccc(-c4ccc5c(c4O)C(O)=C4C(=O)CC(C)C(O)C4(C(=O)OCCCCCCCC)O5)c(O)c3C(O)=C1C(=O)CC(C)C2O (configuration not stated) | -22.3% [100 µM] (active) and -100% [100 µM] (active)
COc1c2c(c3c(c1OC)c(=O)c1ccccc1n3C)OCO2 | 81.3% [100 µM] (inactive)
CC1(C)Oc2ccc3c(=O)cc(-c4ccc(F)cc4)oc3c2C1C(=O)O (configuration not stated) | 86.7% [100 µM] (inactive) and 80.6% [100 µM] (inactive)
CC(C)CCCC(C)[C@H]1CC[C@H]2[C@@H]3CC[C@H]4C[C@@H](CCC=C(c5cc(Cl)c(O)c(C(=O)O)c5)c5cc(Cl)c(O)c(C(=O)O)c5)CC[C@]4(C)[C@H]3CC[C@]12C (some centres not stated) (tested in a mixture with another compound) | 97.3% [50 µM] (inactive)
COc1cc2oc3c(c(=O)c2c(O)c1/C=C/C(C)C)CCC(C)(C)Oc1cc(O)ccc1-3 | -61% [100 µM] (active) and -100% [100 µM] (active)
CCOC(=O)C(=O)C(CCC(=O)c1ccc2ccccc2c1O)C(=O)OCC (configuration not stated) | 69.9% [100 µM] (inactive) and 81.3% [100 µM] (inactive)
COc1ccc(C)cc1NC(=S)C#N | 77.9% [100 µM] (inactive) and 4.98% [100 µM] (active)
C[C@]12CC[C@@H]3c4ccc(OS(N)(=O)=O)cc4CC[C@H]3[C@@H]1CCC2=O | 15.4% [100 µM] (inactive) and 44.8% [100 µM] (inactive)
C=C1CC2(C)CCC(OC(=O)C3(C)OC3C)C(C)(OC(C)=O)C2CC1=C(C)C (configuration not stated) | 67% [100 µM] (inactive) and 8.58% [100 µM] (active)
CCn1c2c(c3ccccc3c1=O)C(=O)c1ccccc1-2 | 71.7% [100 µM] (inactive) and 21% [100 µM] (inactive)
